# High-throughput results as filed in PubChem.
# PI5P4K alpha inh = qHTS for Inhibitors of phosphatidylinositol 5-phosphate 4-kinase (PI5P4K); Phosphatidylinositol 5-phosphate 4-kinase type-2 alpha (Homo sapiens), P48426; PI5P4Kalpha enzyme, ADP-Glo luminescence, 60 min; stronger effect = lower value; max response, %; 1.2% of 330,000 active; AID 652105, 2013; active = max response of -50% or lower; inconclusive = between -30% and -50%; inactive = -30% or higher; also: value at the top dose of about 77 µM; % is scaled to controls: 0 for no effect and ±100 for the full control effect
#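 qHTS, 1536-well: enzyme/substrate mix, compound by pin tool, 5 microM ATP final; RT 60 min; ADP-Glo reagents 1 (45 min) then 2 (30 min); luminescence.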
# PLK1 PBD block = qHTS for Inhibitors of PLK1-PDB (polo-like kinase 1 - polo-box domain): Primary Screen; Serine/threonine-protein kinase PLK1 (Homo sapiens), P53350; Plk1 PBD binding of FITC phosphopeptide, fluorescence polarization; Potency, µM, for inactives: max response, negative = inhibition, usual class: inhibitors; 2.8% of 360,000 active; AID 720504, 2013; also: potency is read from the fitted curve at half-maximal effect; series mostly up to about 57 µM; % is scaled to controls: 0 for no effect and ±100 for the full control effect; nearly all actives have a fitted effect of over 65% in size
# JMJD2A Tudor = qHTS Assay for Inhibitors of JMJD2A-Tudor Domain; AID 504339, 2011; Lysine-specific demethylase 4A (Homo sapiens), O75164; Potency, µM (doses to about 114 µM), for the others: top-dose activity change, negative = inhibition, usual class: inhibitors; 4.4% of 390,000 active; AlphaScreen JMJD2A-Tudor / H3K4me3 peptide binding; also: potency is read from the fitted curve at half-maximal effect; % is scaled to controls: 0 for no effect and ±100 for the full control effect; nearly all actives have a fitted effect of over 50% in size
# Target sequence (O75164 whole entry, looked up, the tested form may be a part): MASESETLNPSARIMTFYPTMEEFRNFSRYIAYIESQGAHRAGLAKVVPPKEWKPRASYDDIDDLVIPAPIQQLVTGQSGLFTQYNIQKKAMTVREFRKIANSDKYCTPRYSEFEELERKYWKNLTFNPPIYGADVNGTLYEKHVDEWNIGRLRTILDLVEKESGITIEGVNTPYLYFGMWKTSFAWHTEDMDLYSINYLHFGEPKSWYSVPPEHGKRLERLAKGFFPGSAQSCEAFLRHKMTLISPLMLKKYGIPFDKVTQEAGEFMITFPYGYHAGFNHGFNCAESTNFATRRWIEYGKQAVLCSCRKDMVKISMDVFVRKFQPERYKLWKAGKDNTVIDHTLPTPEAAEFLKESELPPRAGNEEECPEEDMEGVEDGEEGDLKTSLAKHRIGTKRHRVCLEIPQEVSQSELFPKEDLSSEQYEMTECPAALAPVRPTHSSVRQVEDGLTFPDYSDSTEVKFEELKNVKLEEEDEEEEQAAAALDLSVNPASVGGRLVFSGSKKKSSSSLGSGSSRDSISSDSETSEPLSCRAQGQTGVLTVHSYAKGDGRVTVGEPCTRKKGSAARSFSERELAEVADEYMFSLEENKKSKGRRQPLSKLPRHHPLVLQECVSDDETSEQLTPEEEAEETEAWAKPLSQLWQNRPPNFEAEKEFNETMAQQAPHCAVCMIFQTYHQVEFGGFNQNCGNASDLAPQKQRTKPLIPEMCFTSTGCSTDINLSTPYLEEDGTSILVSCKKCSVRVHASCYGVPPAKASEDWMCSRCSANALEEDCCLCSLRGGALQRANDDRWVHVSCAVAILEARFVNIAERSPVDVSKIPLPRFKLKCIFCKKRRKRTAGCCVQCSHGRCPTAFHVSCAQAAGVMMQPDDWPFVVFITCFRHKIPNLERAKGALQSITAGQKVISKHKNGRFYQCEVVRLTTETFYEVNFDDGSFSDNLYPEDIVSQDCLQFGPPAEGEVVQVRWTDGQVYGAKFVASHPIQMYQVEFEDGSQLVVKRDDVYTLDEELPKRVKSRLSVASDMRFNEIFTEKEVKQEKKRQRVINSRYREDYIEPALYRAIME
# BAZ2B block = qHTS Assay for Inhibitors of BAZ2B. AlphaScreen BAZ2B-H3K14Ac peptide displacement. Potency, µM (doses to about 114 µM), inactives show at the highest dose activity change, negative = inhibition, usual class: inhibitors. 4.4% of 360,000 active. AID 504333, 2011; also: potency is read from the fitted curve at half-maximal effect; % is scaled to controls: 0 for no effect and ±100 for the full control effect; nearly all actives have a fitted effect of over 60% in size
#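 Compounds, titrated to a top concentration of 110 uM, were incubated 30 min at room temperature with preformed BAZ2B/acetyl-K14 H3 peptide complex (50 nM each). Proximity signal was measured by AlphaScreen after 20 min with beads.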
# HP1b chromo inh = HTS for Inhibitors of HP1-beta Chromodomain Interactions with Methylated Histone Tails; Chromobox protein homolog 1 (Homo sapiens), P83916; AlphaScreen HP1-beta / biotin-H3K9me3 peptide binding; Potency, µM (highest dose often 114 µM), inactives show at the top dose activity change, negative = inhibition, usual class: inhibitors; 0.56% of 390,000 active; also: potency is read from the fitted curve at half-maximal effect; nearly all actives have a fitted effect of over 70% in size
#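 HP1-beta protein (50 nM final) preincubated 30 min at room temperature with biotinylated H3(1-18)K9me3 peptide (50 nM) in PBS pH 7.4, 0.01% Tween-20, then compound added for 30 min. AlphaScreen streptavidin donor/nickel chelate acceptor beads (10 ug/mL final), 30 min dark, luminescence read.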
# G9a inh = qHTS Assay for Inhibitors of Histone Lysine Methyltransferase G9a. 8.8% of 350,000 active. Potency, µM (doses to about 102 µM), for inactives: at the highest dose activity, negative = inhibition, most hits filed as inhibitors. G9a H3K9 monomethylation, AlphaScreen, 2 h. Histone-lysine N-methyltransferase EHMT2 (Homo sapiens), Q96KQ7; also: potency is read from the fitted curve at half-maximal effect; % is scaled to controls: 0 for no effect and ±100 for the full control effect; nearly all actives have a fitted effect of over 75% in size
#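 Quantitative HTS format: methyltransferase activity on a biotin-tagged H3K9 peptide is measured by AlphaScreen, using a rabbit anti-monomethyl-H3K9 antibody with streptavidin donor and anti-IgG acceptor beads. Final levels are 20 nM enzyme, 500 nM peptide, 20 uM SAM; 2 h RT.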
# An asterisk follows results filed as active; ? = inconclusive; nt = not tested or not shown; [ ] = remark or other dose. A selection: hits, their analogues and other compounds. The true share with any hit is near 12%. Unless noted, calls follow the shape of the dose curve; as a rule, active = well fitted curve in the direction sought with a large enough effect; inconclusive = small, poorly fitted or top-dose-only effect, or another doubt; inactive = no such curve, though single readings can be large; an effect the other way counts as inactive or inconclusive.
SMILES,PI5P4K alpha inh,PLK1 PBD block,JMJD2A Tudor,BAZ2B block,HP1b chromo inh,G9a inh
O=c1oc(-c2ccc([N+](=O)[O-])cc2)nc2ccc(O)cc12,-9,-19%,?,?,-11%,40µM*
CCN(CCO)Cc1cc(=O)oc2cc3c(cc12)CCC3,1,2%,-4%,-25%,37%,40µM*
O=C(O)COc1ccccc1-c1nc(-c2ccccc2)c(-c2ccccc2)[nH]1,7,34µM*,-33%,?,-5%,79µM*
COCCN(CC(=O)NCC1CCCO1)C(=O)CCC(=O)Nc1cc(C)on1 (stereo not drawn),0,2%,0%,-6%,11%,24%
CC(=O)Nc1cccc(/C(C)=N/NS(=O)(=O)c2ccc(C)cc2)c1,0,-8%,-14%[11.4 µM],-7%,26%,50µM*
O=C1c2ccccc2C(=O)N1CCCC(=O)N1CCCc2ccccc21,-3,-3%,-10%,-2%,42%,-26%
CCCc1ccc(C(=O)O)cc1,nt,nt,nt,nt,nt,-2%[59 µM]
S=C1NC2=C(CCC/C2=C\c2ccccc2)C(c2ccccc2)N1 (stereo not drawn),-22,?,?,?,1%,8.9µM*
Cc1ccccc1-n1nc2c(c1NC(=O)c1ccc(Br)o1)CSC2,?,-27%,?,-37%,-5%,45µM*
O=C(COC(=O)c1cncc(Br)c1)NCCC1=CCCCC1,0,-1%,6%,-6%,39%,50µM*
O=C(Nc1nnc(CCc2ccccc2)s1)C1CCN(C(=O)c2ccco2)CC1,nt,nt,-18%,nt,12%,nt
Cc1cc2cc(CNS(=O)(=O)c3ccc4ccccc4c3)ccc2n1C,-6,-13%,?,?,-6%,?
CS(=O)(=O)c1ccc(Cl)c(NC(=O)CSc2nnc(-c3cccs3)n2N)c1,-13,2%,-1%,10%,31%,-7%[2.33 µM]
O=C(NC(=S)Nn1cnnc1)c1ccccc1Cl,-7,?,-21%,?,-23%,14µM*
CCOc1cc(N2CCOCC2)c(OCC)cc1NC(=O)COC(=O)CCOc1ccc(C(C)(C)C)cc1,2,-6%,20µM*,35µM*,?,4%[0.501 µM]
CCN1CCN(c2ccccc2NC(=O)c2ccc(-n3cccn3)cc2)CC1,0,2%,-18%,-3%,13%,1%[0.501 µM]
CC1=CC(=C(C#N)c2nc3ccccc3s2)C=C(C)N1CC1CCCO1 (stereo not drawn),2,27µM*,31%,22%,80%,18%
CC(C)(C)C(=O)[C@H]1[C@H](c2ccccc2)[C@@]2(N=C(c3ccccc3)OC2=O)C2c3ccccc3C=NN21 (stereo partly drawn),1,-3%,?,-3%[57.1 µM],-5%,79µM*
CCOCCCn1c(-c2ccc(Cl)cc2)n[nH]c1=S,-4,-6%,4µM*,-6%,-21%,1.8µM*
Cc1nc(C)c(-c2ccc(SCC(=O)Nc3ccc(Cl)c(Cl)c3)nn2)s1,nt,nt,-5%,-2%,26%[57 µM],4%[59 µM]
COC(Cn1c(-c2cccc(S(=O)(=O)N(C)C)c2)n[nH]c1=S)OC,2,0%,7.9µM*,nt,0%,10µM*
CCC(=O)Nc1ccc(Cl)c(NC(=S)NC(C)=O)c1,5,-10%,0%,-8%,8%,28µM*
COc1ccc(NC(=O)CCS(=O)(=O)c2ccc3c(c2)NC(=O)C(C)S3)cc1OC (stereo not drawn),-16,6.7µM*,18µM*,-16%[57.1 µM],0%,18%
Cc1[nH][nH]c(=O)c1C(c1c(C)[nH][nH]c1=O)c1cn(Cc2cccc3ccccc23)c2ccccc12,?,7.5µM*,-27%[11.4 µM],?,28µM*,45µM*
Cc1ccc(NC(=S)NC(NC(=O)c2ccccc2C)C(Cl)(Cl)Cl)c(C)c1 (stereo not drawn),-1,-3%,-5%,-26%,57%,?
